Records with an inconclusive call do not appear. Activity calls are given as the source filed them. Unless noted, the call rests on the fitted dose curve; in most records, active means well fitted curve in the direction sought with a large enough effect; inconclusive means small, poorly fitted or top-dose-only effect, or another doubt; inactive means no such curve, though single readings can be large; an effect the other way counts as inactive or inconclusive.
How the values were obtained:
[1] = molecular target: Lysosomal acid glucosylceramidase (Homo sapiens) (UniProt P04062); assay: Glucocerebrosidase-p2 (AID 348; in the data active means potency below about 10 µM; further: potency means the concentration at half of the fitted maximal effect); details: purified GBA, blue fluorogenic substrate, 40 min
In short: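 Normal human glucocerebrosidase (0.2 nM) with blue fluorogenic substrate (80 uM final) in citrate/phosphate pH 5.9 with 10mM sodium taurocholate, 0.01% tween-20; 40 min RT, NaOH/glycine stop; fluorescence Ex 365/Em 440; AC50 from a titration from 0.6 nM upwards.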

[2] = AP1 Signaling Pathway (AID 357; active means well fitted curve in either direction with a large enough effect, not every such curve was filed as active;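 further: ME-180 reporter cells stimulated with EGF at its EC50 level; on the % scale 0 is the no-effect control and ±100 the full control effect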); details: ME-180 AP-1-bla reporter, EGF-induced, beta-lactamase ratio, 5 h; at 7.69 µM (top of the series) unless noted
In short: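 Beta-lactamase reporter under AP-1 response element, ME-180 background. Stimulus: EC50 EGF. Compound exposure 5 h, 37 °C. Detection: CCF4, 2.5 h RT, 460/530 nm. Values: AC50 from titration.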

[3] = molecular target: Cytochrome P450 1A2 (Homo sapiens) (UniProt P05177); assay: p450-cyp1a2 (AID 410; calls by dose curve; further: potency means the concentration at half of the fitted maximal effect); details: recombinant CYP1A2, luciferin-ME demethylation, luminescence; series mostly up to 57 µM
In short: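 O-Demethylation of luciferin 6' methyl ether by human CYP1A2 is monitored as luciferase luminescence. Substrate sits at Km (100uM); enzyme is 20nM. Values are scaled to 57 uM furafylline as maximal inhibition.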

[4] = NFAT Signaling Pathway (AID 444; active means well fitted curve in either direction with a large enough effect, not every such curve was filed as active;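 further: carbachol stimulus at about its EC50 of 1 µM final; on the % scale 0 is the no-effect control and ±100 the full control effect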); details: Jurkat NFAT-bla M1, carbachol, beta-lactamase ratio, 5 h; at 7.69 µM (top of the series) unless noted
In short: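 Read-out: CCF4 FRET ratio (460 nm/530 nm) after 1 h RT dye loading, used for %activity and AC50 from titration series. Cells: Jurkat NFAT-β-lactamase/M1 line, treated with compound plus 1 uM carbachol for 5 h, 37 °C.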

[5] = Stat Signaling Pathway (AID 446; active means well fitted curve in either direction with a large enough effect, not every such curve was filed as active;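 further: ME-180 cervical cancer cells given 40 pM IL-6 alongside compound; SIE-controlled beta-lactamase reporter measured as 460/530 nm FRET emission ratio; on the % scale 0 is the no-effect control and ±100 the full control effect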); details: ME-180 SIE beta-lactamase reporter, IL-6 stimulated, 5 h; at 7.69 µM (top of the series) unless noted
In short: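 Overnight-plated ME-180 cells bearing a STAT Inducible Element beta-lactamase reporter; 5 h co-exposure to compound and 40 pM IL-6; values normalized to 300 pM IL-6 and 125 nM JAK inhibitor controls.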

[6] = molecular target: Glucocorticoid receptor (Homo sapiens) (UniProt P04150); assay: GR-GFP Redistribution (AID 450;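 active means compounds whose dose series gives a full or clear partial fitted curve of increased nuclear translocation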; further: potency means the concentration at half of the fitted maximal effect); details: U2OS GR-GFP nuclear translocation, laser cytometry, 2 h
[7] = molecular target: Glucocorticoid receptor (Homo sapiens) (UniProt P04150); assay: GR-EFC Redistribution (AID 451; calls by dose curve; further: potency means the concentration at half of the fitted maximal effect); details: CHO-K1 GR-EFC translocation, beta-gal luminescence, 2 h
In short: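 Translocation of GR-ED fusion to nuclear EA restores b-gal, read by luminescence after 1 h room-temperature detection. Engineered CHO-K1 biosensor cells, 1,000/well, exposed 2 h at 37 C to titrations up to 46 uM final.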

[8] = molecular target: Mitogen-activated protein kinase 10 (Mus musculus) (UniProt Q61831); assay: JNK3 AlphaScreen Assay (AID 530; active means well fitted curve in either direction with a large enough effect, not every such curve was filed as active;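 further: kinase came from lysate of stimulated human HepG2 cells; signal reports phosphorylation of biotinylated GST-cJun 1-79 at Ser73 with 10 µM ATP; on the % scale 0 is the no-effect control and ±100 the full control effect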); details: JNK3 lysate, c-Jun phosphorylation; series mostly up to 57.1 µM
In short: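 qHTS titrations with 15 min compound pre-incubation before adding ATP (10 uM final). Read-out: AlphaScreen of Ser73-phosphorylated biotin-GST-cJun using HepG2 lysate JNK3 activated by IL-1β and TNFα.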

[9] = molecular target: 3',5'-cyclic-AMP phosphodiesterase 4B (Homo sapiens) (UniProt Q07343); assay: qHTS Assay for Inhibitors of PDE-IV (AID 607; active means well fitted activation curve with a large enough effect in the main read-out, with a control signal flat, not every such curve was filed as active; further: % of control where 0% means no effect); details: HEK293 ACTOne CNG channel cells, membrane potential fluorescence; series mostly up to 22.9 µM
In short: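 Live HEK293 cells with a modified cyclic nucleotide-gated (CNG) channel report intracellular cAMP via membrane-potential dye fluorescence (ex 535/em 590 nm). Endogenous PDE-IV was targeted. Compounds were tested at up to 22.9 uM final; RO 20-1724 100 uM served as control.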

[10] = molecular target: Cytochrome P450 3A4 (Homo sapiens) (UniProt P08684); assay: qHTS Assay for Inhibitors and Substrates of Cytochrome P450 3A4 (AID 884); details: recombinant CYP3A4, Luciferin-PPXE luminescence; series mostly up to 57.1 µM; further: potency means the concentration at half of the fitted maximal effect; nearly all actives have a fitted effect of over 50% in size
In short: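 Luminescent readout of luciferin produced by CYP3A4 (20 nM) dealkylation of Luciferin-PPXE, 25 uM (its KM). NADPH-driven reaction ran 60 min at RT after 10 min compound preincubation; data scaled to 57 uM ketoconazole as 100% inhibition.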

[11] = molecular target: Cytochrome P450 3A4 (Homo sapiens) (UniProt P08684); assay: qHTS Assay for Activators of Cytochrome P450 3A4 (AID 885); details: recombinant CYP3A4, Luciferin-PPXE luminescence, 60 min; series mostly up to 57.1 µM; further: nearly all actives have a fitted effect of over 65% in size
In short: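 Using 20nM recombinant human CYP3A4 in potassium phosphate (200mM), substrate Luciferin-PPXE at 25uM, luminescent luciferin detection followed a 60-min RT NADPH reaction; data scaled to 57 uM ketoconazole.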

[12] = qHTS Assay for Lipid Storage Modulators (AID 1519; calls by dose curve); details: Drosophila S3 cells, BODIPY lipid droplet/cell ratio, laser cytometry, cells loaded with oleic acid; for activity change, negative = inhibition: at 57.5 µM (top of the series)
In short: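 Cells seeded at 5,000 per well were treated with compounds over a concentration series and loaded with oleic acid (400 uM, as added). Lipid droplet fluorescence (488 nm excitation, 500-530 nm channel) was read by laser-scanning cytometry and normalized to 20 uM Triacsin C.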

[13] = molecular target: Ubiquitin carboxyl-terminal hydrolase 1 (Homo sapiens) (UniProt O94782); assay: Inhibitors of USP1/UAF1: Pilot qHTS (AID 504865); details: purified USP1/UAF1, Ub-rhodamine cleavage fluorescence; series mostly up to 54.9 µM;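 further: rhodamine fluorescence freed from ubiquitin-rhodamine substrate followed over time; top concentration of the series differs between compounds; on the % scale 0 is the no-effect control and ±100 the full control effect; nearly all actives have a fitted effect of over 35% in size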
In short: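 USP1/UAF1 complex at 1 nM preincubated 15 min at room temperature with compound, then Ub-Rho substrate added at 150 nM final. Fluorescence (480/540 nm) read kinetically in 50 mM HEPES pH 7.8, 0.5 mM EDTA, 1 mM TCEP, 0.1 mg/ml BSA, 0.01% Tween-20.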

[14] = Primary qHTS for small molecule stabilizers of the endoplasmic reticulum resident proteome: Secreted ER Calcium Modulated Protein (SERCaMP) assay (AID 1508630); details: SH-SY5Y GLuc-SERCaMP (Gaussia luciferase released on ER calcium loss) secretion, thapsigargin, luminescence; series mostly up to 38.4 µM; further: on the % scale 0 is the no-effect control and ±100 the full control effect
In short: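 The SH-SY5Y reporter protocol was run at 3 concentrations up to 38.3 uM (primary) or 11 concentrations (follow-up): 16 h compound, 100 nM thapsigargin for 4 h, then extracellular luciferase luminescence.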

[15] = molecular target: Cytochrome P450 2C19 (Homo sapiens) (UniProt P33261); assay: qHTS Assay for Inhibitors and Substrates of Cytochrome P450 2C19 (AID 899); details: recombinant CYP2C19, luciferin-H EGE luminescence; series mostly up to 57.1 µM; further: potency means the concentration at half of the fitted maximal effect; nearly all actives have a fitted effect of over 60% in size
In short: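 Reactions contain 5nM enzyme, 10uM Luciferin-H EGE (KM) and 50mM KPO4; compound preincubates 10 min at 37C, NADPH regeneration starts turnover for 60 min. Luminescence after detection reagent gives activity.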

[16] = qHTS Assay for Identification of Small Molecule Agonists for Hypoxia Response Element Signaling Pathway (AID 914; active means well fitted activation curve with a large enough effect in the signal ratio, with a control signal flat, not every such curve was filed as active; the % refers to the signal ratio; further: potency means the concentration at half of the fitted maximal effect); details: ME-180 (cervical carcinoma) HRE-bla reporter, beta-lactamase ratio, CoCl2, 17 h; activation: stronger effect = higher value
In short: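 HRE-bla ME-180 cells with beta-lactamase reporter under hypoxia response element, compounds with EC50 CoCl2 for 17 hours at 37 C. CCF4 substrate, 460nm/530nm emission ratio gave %Activity; AC50 from titration series.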

[17] = molecular target: Dual specificity protein kinase CLK4 (Homo sapiens) (UniProt Q9HAZ1); assay: qHTS Assay for Inhibitors of CDC-like Kinase 4 (ADP-FP Assay) (AID 1795); details: Transcreener ADP fluorescence polarization; series mostly up to 50 µM; further: nearly all actives have a fitted effect of over 60% in size; further: potency means the concentration at half of the fitted maximal effect
In short: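 Recombinant Clk4 (6.25 nM) phosphorylated 100 uM RS repeat peptide with 1 uM ATP in 25 mM Tris pH 7.5, 10 mM MgCl2, 0.5 mM EGTA, 2.5 mM DTT, 0.01% Triton X-100 for 1 h. ADP was detected by Transcreener ADP2 competitive fluorescence polarization after 30 min at room temperature.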

[18] = measured here: cell count channel max response
[19] = measured here: lipid channel max response

Sequence of Ubiquitin carboxyl-terminal hydrolase 1 (Homo sapiens) (O94782 whole entry, looked up): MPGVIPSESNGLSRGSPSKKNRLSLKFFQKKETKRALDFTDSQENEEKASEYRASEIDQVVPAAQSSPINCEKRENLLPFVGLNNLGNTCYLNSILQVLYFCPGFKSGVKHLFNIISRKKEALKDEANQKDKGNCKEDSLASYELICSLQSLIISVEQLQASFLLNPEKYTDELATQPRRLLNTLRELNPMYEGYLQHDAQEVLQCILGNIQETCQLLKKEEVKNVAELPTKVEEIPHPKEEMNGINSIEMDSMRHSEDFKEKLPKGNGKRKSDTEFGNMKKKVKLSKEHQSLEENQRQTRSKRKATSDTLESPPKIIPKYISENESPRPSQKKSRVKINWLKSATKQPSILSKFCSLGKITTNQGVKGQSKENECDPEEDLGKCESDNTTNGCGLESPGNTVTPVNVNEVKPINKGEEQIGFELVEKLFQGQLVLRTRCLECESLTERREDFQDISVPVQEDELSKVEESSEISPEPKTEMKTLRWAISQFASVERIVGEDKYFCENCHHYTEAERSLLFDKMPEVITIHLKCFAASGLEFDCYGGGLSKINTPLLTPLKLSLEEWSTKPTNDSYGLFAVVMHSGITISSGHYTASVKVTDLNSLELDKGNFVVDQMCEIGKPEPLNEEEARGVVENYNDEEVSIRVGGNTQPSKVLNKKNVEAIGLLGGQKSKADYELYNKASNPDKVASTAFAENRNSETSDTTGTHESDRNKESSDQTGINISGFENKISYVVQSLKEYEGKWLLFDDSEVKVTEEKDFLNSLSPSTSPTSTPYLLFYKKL
Sequence of Lysosomal acid glucosylceramidase (Homo sapiens) (P04062 whole entry, looked up): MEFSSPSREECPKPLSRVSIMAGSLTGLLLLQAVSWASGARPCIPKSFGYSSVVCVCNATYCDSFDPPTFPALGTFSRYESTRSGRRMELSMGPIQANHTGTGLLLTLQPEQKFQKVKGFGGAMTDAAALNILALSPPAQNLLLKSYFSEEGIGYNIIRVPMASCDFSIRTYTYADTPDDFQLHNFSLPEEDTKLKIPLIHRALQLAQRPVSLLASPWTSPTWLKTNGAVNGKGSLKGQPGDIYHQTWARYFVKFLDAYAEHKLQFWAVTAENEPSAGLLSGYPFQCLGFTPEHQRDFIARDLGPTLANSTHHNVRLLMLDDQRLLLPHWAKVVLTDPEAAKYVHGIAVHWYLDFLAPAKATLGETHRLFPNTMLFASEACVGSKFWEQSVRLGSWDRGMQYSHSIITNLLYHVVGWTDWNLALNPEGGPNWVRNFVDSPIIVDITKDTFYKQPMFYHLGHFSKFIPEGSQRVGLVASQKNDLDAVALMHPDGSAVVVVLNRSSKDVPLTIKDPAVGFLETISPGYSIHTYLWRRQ
Sequence of Dual specificity protein kinase CLK4 (Homo sapiens) (Q9HAZ1 whole entry, looked up): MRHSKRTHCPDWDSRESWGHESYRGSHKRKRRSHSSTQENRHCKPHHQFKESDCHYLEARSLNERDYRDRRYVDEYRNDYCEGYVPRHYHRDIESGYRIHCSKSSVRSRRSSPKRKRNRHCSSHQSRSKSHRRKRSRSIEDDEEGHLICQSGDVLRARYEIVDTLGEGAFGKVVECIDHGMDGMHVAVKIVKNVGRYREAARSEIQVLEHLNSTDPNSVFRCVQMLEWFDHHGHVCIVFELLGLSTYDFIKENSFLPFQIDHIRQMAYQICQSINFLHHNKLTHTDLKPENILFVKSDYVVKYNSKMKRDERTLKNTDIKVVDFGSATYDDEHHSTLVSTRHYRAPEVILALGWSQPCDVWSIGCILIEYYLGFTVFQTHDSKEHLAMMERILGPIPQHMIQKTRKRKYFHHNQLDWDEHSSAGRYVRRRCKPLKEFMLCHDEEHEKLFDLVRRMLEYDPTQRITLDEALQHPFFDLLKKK
Sequence of Glucocorticoid receptor (Homo sapiens) (P04150 whole entry, looked up, the tested form may be a part): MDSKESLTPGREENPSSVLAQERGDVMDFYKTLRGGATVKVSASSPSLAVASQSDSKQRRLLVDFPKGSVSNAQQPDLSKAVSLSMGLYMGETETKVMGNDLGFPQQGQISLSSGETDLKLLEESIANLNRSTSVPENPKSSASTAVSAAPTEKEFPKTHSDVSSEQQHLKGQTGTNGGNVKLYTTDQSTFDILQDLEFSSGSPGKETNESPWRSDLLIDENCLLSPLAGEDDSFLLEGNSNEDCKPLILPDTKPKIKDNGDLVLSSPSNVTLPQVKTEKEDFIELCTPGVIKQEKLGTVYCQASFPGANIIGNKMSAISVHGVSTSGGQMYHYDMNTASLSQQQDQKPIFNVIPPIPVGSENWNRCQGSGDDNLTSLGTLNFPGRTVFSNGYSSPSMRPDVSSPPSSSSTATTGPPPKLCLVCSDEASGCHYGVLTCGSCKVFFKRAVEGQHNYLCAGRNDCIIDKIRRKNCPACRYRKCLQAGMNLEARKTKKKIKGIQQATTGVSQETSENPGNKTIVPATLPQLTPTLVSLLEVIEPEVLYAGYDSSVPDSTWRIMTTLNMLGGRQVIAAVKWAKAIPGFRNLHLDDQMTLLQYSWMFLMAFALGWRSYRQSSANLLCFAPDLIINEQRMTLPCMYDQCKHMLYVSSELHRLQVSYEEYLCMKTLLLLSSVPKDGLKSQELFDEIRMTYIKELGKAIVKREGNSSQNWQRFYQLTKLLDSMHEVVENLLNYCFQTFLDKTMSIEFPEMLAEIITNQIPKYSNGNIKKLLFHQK
Sequence of Cytochrome P450 1A2 (Homo sapiens) (P05177 whole entry, looked up): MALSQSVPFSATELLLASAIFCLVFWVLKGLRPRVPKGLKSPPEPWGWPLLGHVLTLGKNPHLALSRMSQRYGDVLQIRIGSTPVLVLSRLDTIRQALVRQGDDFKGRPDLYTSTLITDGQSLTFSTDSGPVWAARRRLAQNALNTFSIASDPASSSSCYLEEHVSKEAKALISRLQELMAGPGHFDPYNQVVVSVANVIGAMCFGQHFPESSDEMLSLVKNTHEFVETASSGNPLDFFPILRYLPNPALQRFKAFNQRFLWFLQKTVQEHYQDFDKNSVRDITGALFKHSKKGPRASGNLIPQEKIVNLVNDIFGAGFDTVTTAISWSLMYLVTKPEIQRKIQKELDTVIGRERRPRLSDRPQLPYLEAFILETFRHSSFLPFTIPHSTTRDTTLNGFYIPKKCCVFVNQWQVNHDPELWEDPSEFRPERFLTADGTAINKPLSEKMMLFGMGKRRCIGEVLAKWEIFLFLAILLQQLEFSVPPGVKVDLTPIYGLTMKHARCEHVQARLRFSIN
Sequence of Cytochrome P450 3A4 (Homo sapiens) (P08684 whole entry, looked up): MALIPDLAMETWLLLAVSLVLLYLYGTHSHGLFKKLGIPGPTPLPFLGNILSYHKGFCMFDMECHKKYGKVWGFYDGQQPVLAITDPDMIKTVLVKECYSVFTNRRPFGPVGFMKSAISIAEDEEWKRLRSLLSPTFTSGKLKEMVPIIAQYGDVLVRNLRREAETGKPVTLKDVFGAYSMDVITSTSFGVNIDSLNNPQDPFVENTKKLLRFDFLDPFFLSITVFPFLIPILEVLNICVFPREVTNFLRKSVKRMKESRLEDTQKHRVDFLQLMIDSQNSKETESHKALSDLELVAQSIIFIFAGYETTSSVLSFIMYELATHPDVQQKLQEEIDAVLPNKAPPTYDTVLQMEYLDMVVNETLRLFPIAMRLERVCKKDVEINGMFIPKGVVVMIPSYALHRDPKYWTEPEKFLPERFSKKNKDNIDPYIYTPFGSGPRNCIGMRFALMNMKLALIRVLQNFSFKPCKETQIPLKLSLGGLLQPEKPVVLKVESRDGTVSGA
Sequence of 3',5'-cyclic-AMP phosphodiesterase 4B (Homo sapiens) (Q07343 whole entry, looked up): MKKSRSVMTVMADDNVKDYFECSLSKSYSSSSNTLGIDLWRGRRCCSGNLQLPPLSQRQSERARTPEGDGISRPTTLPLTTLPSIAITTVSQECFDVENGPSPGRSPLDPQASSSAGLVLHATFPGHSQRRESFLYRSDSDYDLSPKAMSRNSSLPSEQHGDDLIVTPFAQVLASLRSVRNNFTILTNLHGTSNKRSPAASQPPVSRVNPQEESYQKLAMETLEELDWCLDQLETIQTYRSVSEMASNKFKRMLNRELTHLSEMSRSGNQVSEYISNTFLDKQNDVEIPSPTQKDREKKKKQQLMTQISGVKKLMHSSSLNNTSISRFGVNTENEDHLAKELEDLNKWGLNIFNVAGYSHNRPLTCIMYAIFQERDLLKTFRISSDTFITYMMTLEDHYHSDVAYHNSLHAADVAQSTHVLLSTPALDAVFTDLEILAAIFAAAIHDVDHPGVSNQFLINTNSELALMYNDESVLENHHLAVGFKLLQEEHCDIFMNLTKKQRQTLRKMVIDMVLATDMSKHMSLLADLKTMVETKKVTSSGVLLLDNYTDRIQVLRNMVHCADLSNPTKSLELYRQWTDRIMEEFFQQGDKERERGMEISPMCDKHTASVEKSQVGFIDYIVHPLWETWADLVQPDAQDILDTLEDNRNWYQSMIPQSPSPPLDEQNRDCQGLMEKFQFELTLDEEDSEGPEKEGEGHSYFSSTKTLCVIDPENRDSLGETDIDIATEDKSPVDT
Sequence of Cytochrome P450 2C19 (Homo sapiens) (P33261 whole entry, looked up): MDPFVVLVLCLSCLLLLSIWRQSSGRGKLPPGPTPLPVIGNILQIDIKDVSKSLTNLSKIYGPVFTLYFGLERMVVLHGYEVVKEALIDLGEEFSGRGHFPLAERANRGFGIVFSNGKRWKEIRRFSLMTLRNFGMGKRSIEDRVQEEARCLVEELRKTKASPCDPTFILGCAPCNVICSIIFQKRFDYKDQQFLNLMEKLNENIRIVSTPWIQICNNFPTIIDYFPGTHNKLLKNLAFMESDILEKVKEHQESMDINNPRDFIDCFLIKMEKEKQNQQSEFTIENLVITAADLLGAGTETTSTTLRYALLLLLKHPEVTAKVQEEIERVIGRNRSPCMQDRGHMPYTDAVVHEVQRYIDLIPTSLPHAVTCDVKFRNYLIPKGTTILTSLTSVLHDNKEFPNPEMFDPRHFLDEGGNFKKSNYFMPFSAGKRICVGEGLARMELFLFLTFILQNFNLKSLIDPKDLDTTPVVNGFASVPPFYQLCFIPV

SMILES	Potency [1]	activity change, negative = inhibition [2]	Potency [3]	activity change, negative = inhibition [4]	activity, negative = inhibition [5]	Potency [6]	Potency [7]	outcome [8]	Potency [9]	Potency [10]	Potency [11]	activity change, negative = inhibition [12]	max response [12, 18] [%]	max response [12, 19] [%]	Potency [13]	Potency [14]	Potency [15]	Potency [16]	Potency [17]
CN(C)c1ccc(-c2ccc3ncnc(N(C)C)c3c2)cc1	> 11.4 µM (inactive)	-10.3% (inactive)	0.158 µM (active)	-14.1% (inactive)	-0.741% (inactive)	> 46 µM (inactive)	> 46 µM (inactive)	inactive	inactive	6.31 µM (active)	inactive	1.7% (inactive)	9.5	8.94	inactive	inactive	–	–	–
Cc1noc(C)c1-c1ccc2ncnc(NCc3cccnc3)c2c1	> 11.4 µM (inactive)	26.4% (inactive)	0.316 µM (active)	–	–	–	> 46 µM (inactive)	inactive	inactive	2.51 µM (active)	inactive	-3.3% (inactive)	10.5	6	inactive	inactive	0.02 µM (active)	3.16 µM (active)	0.794 µM (active)
COCCNc1cc(-c2c(C)noc2C)ncn1	> 11.4 µM (inactive)	-3.45% (inactive)	10 µM (active)	3.73% (inactive)	–	> 46 µM (inactive)	> 46 µM (inactive)	inactive	inactive	–	–	8.14% (inactive)	13	22.2	inactive	inactive	–	–	inactive
O=c1cnc2cncnc2n1Cc1ccccc1Cl	> 11.4 µM (inactive)	8.55% (inactive)	15.8 µM (active)	-28.3% (inactive)	-5.06% (inactive)	> 9.22 µM (inactive)	> 46 µM (inactive)	inactive	–	–	–	-7.78% (inactive)	-0.667	-10.1	inactive	inactive	–	–	inactive
COc1cccc(Cn2c(=O)cnc3cnc(Oc4ccccc4)nc32)c1	> 11.4 µM (inactive)	-13.9% (inactive)	–	-0.253% (inactive)	-14.7% (inactive)	> 9.22 µM (inactive)	> 46 µM (inactive)	inactive	–	–	–	-0.165% (inactive)	3.98	3.52	inactive	inactive	–	–	inactive
Fc1ccc(Nc2ccnc(-c3ccoc3)n2)cc1	> 11.4 µM (inactive)	-6.54% (inactive)	1 µM (active)	6.01% (inactive)	8.8% (inactive)	> 46 µM (inactive)	> 46 µM (inactive)	inactive	inactive	7.94 µM (active)	inactive	8.99% (inactive)	9.29	17.6	inactive	inactive	–	–	–
